Shown are actives, neighbours in structure and some others; about 1.6% of the full set was active somewhere.
KCNQ2 inh – KCNQ2 (rat) channel inhibition. O88943. CHO-K1 KCNQ2, FluxOR thallium flux, 20 min; stronger effect = lower value. B-score at 10 µM. hit rate 1.1% among 310,000. AID 2156;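 active means fluorescence ratio B-score at most minus 3 library SDs, with starting brightness B-score within 2 library SDs, cut at about -5.5 in these data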
KCNQ2 enhance – KCNQ2 (rat) channel potentiation. O88943. CHO-K1 KCNQ2, FluxOR thallium flux fluorescence; stronger effect = higher value. B-score at 10 µM. hit rate 0.54% among 310,000;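 active means fluorescence ratio B-score at least 3 SD of library B-scores, with initial fluorescence B-score within 3 of them, cut at about 5.3 in these data; same plate scores as AID 2156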;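 further: B-score of peak minus minimum over baseline fluorescence ratio after K+ and Tl+ stimulus; positive B-score means potentiation of KCNQ2 with more thallium influx and brighter signal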
Kir21 confirm – confirmation of mouse Kir2.1 potassium channel inhibitors; shares compounds with KCNQ2 enhance; Kir2.1-expressing cells, FluxOR thallium flux fluorescence; stronger effect = lower value; Tl flux remaining, % of negative control (stronger effect = lower value), % at 10 µM; hit rate 41% among 2,300;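 active means Primary-screen hit whose thallium flux fell at least 3 control SD below untreated wells in both duplicates, with normal baseline fluorescence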;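 further: 0% = blank wells without stimulus and 100% = stimulated no-compound controls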
HEK293 ctr – parental HEK293 activity in Kir2.1 inhibitor counter-screen. shares compounds with KCNQ2 enhance. parental HEK293 cells, FluxOR thallium flux fluorescence; 0% = unstimulated blank wells. FluxOR signal as % of negative control (100 = no effect), % at 10 µM. hit rate 19% among 2,300;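 active means dye signal at least 3 control SD above or below untreated wells in both duplicates, raw fluorescence within 3, either direction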;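 further: percent is based on the flux ratio of peak minus minimum fluorescence over baseline F0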
CHO-K1 ctr – alters thallium flux in parental CHO-K1 cells, KCNQ2 counter-screen; shares compounds with KCNQ2 enhance; FluxOR thallium flux fluorescence; zero = vehicle mean+3SD, 100% = vehicle-minus-blank window; activity increase over 3SD of controls, % at 10 µM; hit rate 43% among 1,200; AID 2282;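 active means signal rise of at least 3 SD above the untreated control mean, in both duplicate wells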;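 further: counter screen of KCNQ2 potentiator hits so any rise reflects channel-independent effects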
KCNQ1 pot spec – tests whether KCNQ2 potentiators also act on human KCNQ1; hit rate 28% among 1,200; activation over 3SD threshold, % at 10 µM; CHO KCNQ1 stable, FluxOR thallium flux fluorescence; beyond 3SD, as % of vehicle-control signal; shares compounds with KCNQ2 enhance;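 active means fluorescence ratio rise of at least 3 SD of vehicle wells above their mean, in both replicate wells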;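 further: 0% = vehicle mean plus 3 SD and 100% = vehicle minus unstimulated blank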
KCNQ2 pot confirm – rat KCNQ2 channel potentiator confirmation | hit rate 68% among 1,200 | CHO-KCNQ2 cells, FluxOR thallium flux fluorescence | potentiation, less the hit threshold, % at 10 µM | shares compounds with KCNQ2 enhance;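 active means fluorescence ratio rising 3 SD or more over the vehicle control mean in both replicates, plus primary screen hit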;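 further: peak minus minimum thallium fluorescence divided by baseline after K/Tl stimulus; 0% = vehicle mean plus 3 SD and 100% = vehicle minus unstimulated blank difference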
Kir21 spec – selectivity of KCNQ2 potentiators: effect on mouse Kir2.1. hit rate 2% among 1,200. HEK293 Kir2.1, FluxOR thallium flux fluorescence. activity over 3SD threshold, % at 10 µM. shares compounds with KCNQ2 enhance;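 active means fluorescence ratio rise of at least 3 SD above the vehicle-control mean, seen in both replicates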;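 further: 0% = vehicle mean plus 3 SD and 100% = vehicle minus no-stimulus blank window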
KCNQ2 W236L MoA – potentiates the retigabine-insensitive rat KCNQ2 W236L mutant channel. shares compounds with KCNQ2 enhance. CHO KCNQ2-W236L, automated patch clamp current. current increase over 3SD of negative controls (%), stronger effect = higher value, % at 25 µM. hit rate 10% among 940. AID 2558;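 active means current increase at least 3 SD of the untreated controls above them in both duplicate recordings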
Target sequence (O88943 whole entry W236L, looked up): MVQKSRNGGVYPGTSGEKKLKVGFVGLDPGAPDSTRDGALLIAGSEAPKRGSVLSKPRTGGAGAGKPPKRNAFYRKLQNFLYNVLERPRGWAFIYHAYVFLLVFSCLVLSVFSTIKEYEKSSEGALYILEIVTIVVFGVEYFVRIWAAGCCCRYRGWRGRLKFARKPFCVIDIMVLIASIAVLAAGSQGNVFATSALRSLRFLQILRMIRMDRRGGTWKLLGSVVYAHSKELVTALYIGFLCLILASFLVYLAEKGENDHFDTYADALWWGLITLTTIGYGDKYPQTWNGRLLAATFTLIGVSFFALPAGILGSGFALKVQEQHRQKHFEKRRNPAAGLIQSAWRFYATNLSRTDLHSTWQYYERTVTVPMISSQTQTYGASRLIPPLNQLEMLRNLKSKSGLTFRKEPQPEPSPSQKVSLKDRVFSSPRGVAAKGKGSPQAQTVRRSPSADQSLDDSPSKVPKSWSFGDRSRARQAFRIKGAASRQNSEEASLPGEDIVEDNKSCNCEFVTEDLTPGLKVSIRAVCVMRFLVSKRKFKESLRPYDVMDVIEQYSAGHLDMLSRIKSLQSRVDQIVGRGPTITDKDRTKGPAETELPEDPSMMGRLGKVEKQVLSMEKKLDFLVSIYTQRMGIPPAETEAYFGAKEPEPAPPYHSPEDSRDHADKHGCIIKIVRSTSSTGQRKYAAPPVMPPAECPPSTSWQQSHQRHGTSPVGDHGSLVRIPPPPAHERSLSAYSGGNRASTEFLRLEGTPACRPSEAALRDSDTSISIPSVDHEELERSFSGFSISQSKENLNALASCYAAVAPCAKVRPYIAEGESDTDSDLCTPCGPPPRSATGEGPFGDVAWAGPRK
* hit, by the source's call; i = inactive; . = no result given; ! = not confirmed by another sample.

SMILES	KCNQ2 inh	KCNQ2 enhance	Kir21 confirm	HEK293 ctr	others
Oc1c(Br)cc(Br)cc1C=Nc1cccc2ncccc12	i	14*	i	i	CHO-K1 ctr=-17;KCNQ1 pot spec=-18;KCNQ2 pot confirm=-10;Kir21 spec=-23;KCNQ2 W236L MoA=i
CCCCn1c(N)c(N(CCC(C)C)C(=O)c2ccc3c(c2)OCO3)c(=O)[nH]c1=O	i	.	.	.
O=C(/C=C/c1ccc(S(=O)(=O)N2CCOCC2)cc1)OCC(=O)c1ccc([N+](=O)[O-])cc1	i	0.08	.	.
O=C(Nc1ccccc1N1CCN(C(=O)c2ccccc2)CC1)c1ccc(Cl)cc1	i	.	.	.
CCN1CCc2c(sc(NC(=O)c3cc4ccccc4cc3OC)c2C(N)=O)C1	i	.	.	.
CN(CC(=O)Nc1ccc(F)cc1)C(=O)COC(=O)COc1ccc(C#N)cc1	i	1	.	.
CC(C(=O)Nc1ncc([N+](=O)[O-])s1)N1C(=O)c2ccccc2S1(=O)=O (configuration not stated)	i	0.4	.	.
COc1ccc(CCNC(=O)COC(=O)/C=C/c2cc(OC)c(OC)c(OC)c2)cc1OC	i	.	.	.
COC(=O)[C@@]12CCCN1[C@H](c1ccc(-c3ccccc3)cc1)[C@@H]1C(=O)N(C)C(=O)[C@@H]12	i	0.43	.	.
CC(C)Cn1c(N)c(C(=O)COC(=O)CC23CC4CC(CC(C4)C2)C3)c(=O)n(C)c1=O	i	.	.	.
O=C(Cc1ccccc1)NCC(=O)OCC(=O)c1ccc(Cl)c([N+](=O)[O-])c1	i	.	.	.
COc1ccc(S(=O)(=O)N2Cc3ccccc3CC2C(=O)Nc2ccc3c(c2)OCO3)cc1 (configuration not stated)	i	.	.	.
CC(Oc1ccc2c3c(c(=O)oc2c1)CCC3)C(=O)NCCCn1ccnc1 (configuration not stated)	i	.	.	.
C=CCOc1c(Br)cc(/C=N/O)cc1OCC	i	.	.	.
CCn1c(CNc2ccc(Cl)cc2)nnc1SCC(=O)OC1CCCCC1	i	0.06	71%*	i
CCc1nc(SCC(=O)c2ccccc2)c2c(=O)n(C)c(=O)n(C)c2n1	i	5.4*	i	i	CHO-K1 ctr=-25;KCNQ1 pot spec=-19;KCNQ2 pot confirm=5.8*;Kir21 spec=-23;KCNQ2 W236L MoA=i
Clc1ccc2c(c1)C(N1CCNCC1)Cc1ccccc1S2 (configuration not stated)	-12*	-12	32%*	i
CC(C)(C)c1ccc(C(=O)NCC(=O)OCc2ccc([N+](=O)[O-])cc2)cc1	i	1.1	.	.
O=c1c2ccccc2nc(-c2ccc(Cl)cc2Cl)n1O	i	0.93	.	.
COc1ccc(CN(Cc2ccc(C(=O)O)cc2)C(=S)Nc2ccc(C)cc2)cc1OC	i	1.5	.	.
COc1cc(C(=O)Nc2ccccc2N2CCOCC2)ccc1OCC(=O)N1CCOCC1	i	.	.	.
CCOc1ccc(OCC(O)CN2CCc3ccccc3C2)cc1 (configuration not stated)	i	.	.	.
O=C(CSc1nncs1)N1c2ccccc2Sc2ccccc21	i	1	.	.
CCOC(=O)N1CCN(C(=O)c2cc(Cl)c(Cl)cc2C(=O)O)CC1	i	.	.	.
CCCNC(=O)COc1coc(CN2CCN(c3ccccc3F)CC2)cc1=O	i	.	.	.
SMILES	KCNQ2 inh	KCNQ2 enhance	Kir21 confirm	HEK293 ctr	others
CN(C)CCCN(C(=O)COc1ccc(Cl)cc1)c1nc2cc3c(cc2s1)OCO3	i	.	.	.
CCOc1ccc(-c2c(C(=O)N/N=C/c3ccc(Cl)cc3)nnn2-c2nonc2N)cc1	i	0.98	.	.
Cc1ccc(NC(=O)NCC2CCN(Cc3cc(C)ccc3Cl)CC2)c(C)c1	i	4.8	.	.
COc1ccc(C(=O)NCCCNC(=O)c2ccc(C)nc2)cc1	i	0.38	.	.
O=C(CCS(=O)(=O)c1cc(Br)cc2c1N(C(=O)C1CC1)CC2)N1CCN(c2ccccn2)CC1	i	0.44	.	.
O=c1cc(-c2ccccc2)cc(-c2ccccc2)n1O	i	6.6*	i	334%*	CHO-K1 ctr=-12;KCNQ1 pot spec=97*;KCNQ2 pot confirm=14*;Kir21 spec=-18;KCNQ2 W236L MoA=i
O=C(N/N=C/c1cccs1)c1cnccn1	i	.	.	.
CCCCc1cc(O)c(CCCC)c(O)c1	i	8.7*	.	.	CHO-K1 ctr=-16;KCNQ1 pot spec=-15;KCNQ2 pot confirm=38*;Kir21 spec=-55;KCNQ2 W236L MoA=i
CCN(CC)Cc1c(C(=O)N/N=C/c2cccc(OCc3cccc(Cl)c3)c2)nnn1-c1nonc1N	i	0.7	.	.
Cc1ccc(/C=C/C(=O)N(Cc2cccs2)C2CCS(=O)(=O)C2)cc1 (configuration not stated)	i	.	.	.
O=c1c2ccccc2nc(-c2ccc(Cl)c(Cl)c2)n1O	i	15*	i	314%*	CHO-K1 ctr=-13;KCNQ1 pot spec=-10;KCNQ2 pot confirm=50*;Kir21 spec=-30;KCNQ2 W236L MoA=i
Cc1ccc(O)c(O)c1	i	.	.	.
COc1ccc(CNC(=O)c2csc(Cc3ccc(OC)cc3)n2)cc1	i	.	52%*	i
O=C(NC(=S)N1CCc2ccccc21)c1ccccc1Cl	i	8.9*	i	i	CHO-K1 ctr=14*;KCNQ1 pot spec=-12;KCNQ2 pot confirm=62*;Kir21 spec=-14;KCNQ2 W236L MoA=i
O=C(OCc1cccc([N+](=O)[O-])c1)c1cnccn1	i	1.6	.	.
c1ccc(N/N=C(\Cc2ncc[nH]2)c2ccccc2)cc1	i	.	.	.
CCN(CC(=O)Nc1c(F)cccc1F)C(=O)CCNS(=O)(=O)c1ccccc1C(F)(F)F	i	0.06	.	.
O=C1OC(/C=C/c2ccc(Cl)cc2)=NC/1=C/c1ccco1	i	.	.	.
Cc1nn(CC(=O)N2CCCCCC2)c(=O)c2cc3occc3n12	i	.	.	.
COc1cccc(NC(=O)C2CCCCC2)c1	i	4.5	.	.
Cc1ccc(NC(=O)CSC(N)=O)cc1Cl	i	5.3	i	i	CHO-K1 ctr=-24;KCNQ1 pot spec=-22;KCNQ2 pot confirm=3.0*;Kir21 spec=-42;KCNQ2 W236L MoA=i
CCc1nc(C)cn1S(=O)(=O)c1cc(Br)ccc1OC	i	1	24%*	i
CC(C)(C)c1ccc(OCCC(=O)OCC(=O)Nc2ccc(N3CCOCC3)cc2)cc1	i	5.5*	i	i	CHO-K1 ctr=15*;KCNQ1 pot spec=-11;KCNQ2 pot confirm=-12;Kir21 spec=-38;KCNQ2 W236L MoA=i
CC1CCOC2(O1)C(=O)Nc1ccccc12 (configuration not stated)	i	0.53	.	.
Cc1ccccc1Nc1nc(NCc2ccco2)c2ccccc2n1	-6.3*	-6.3	16%*	i

Bioassay records from PubChem.
